# In PubChem BioAssay (Tox21):
# Unmarked numbers belong to inactive results. Records with an inconclusive call do not appear. Where a call stands in place of a potency, no number is given. Activity calls are given as the source filed them. Unless noted, calls come from the whole dose curve; as a rule, active = well fitted curve in the direction sought with a large enough effect in the repeat runs; inconclusive = weak or mixed curves; inactive = no such curve, though single readings can be large; an effect the other way counts as inactive or inconclusive.
# Assays:
# [1] = qHTS assay to identify small molecule agonists of the hypoxia (HIF-1) signaling pathway (AID 1224846; active = well fitted activation curve with a large enough effect in the signal ratio in the repeat runs, not every such curve was filed as active; the % refers to the signal ratio)
# How it was run: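 Compounds from the Tox21 10K library, dissolved in DMSO, are tested for induction of a hypoxia response element–controlled beta-lactamase reporter in ME-180 cells. Exposure lasts 17 hrs at 37C after a 5 hr settling period, followed by CCF4-AM FRET substrate.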
# [2] = qHTS assay to identify small molecule agonists of H2AX - cell viability counter screen (AID 1224847; calls by dose curve; note: nearly all actives have a fitted effect of over 30% in size; note: potency is the fitted concentration of half-maximal effect)
# How it was run: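 Viability of CHO-K1 (wild type) cells after 3 hr compound exposure was measured by CellTiter-Glo luminescence.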
# [3] = qHTS assay to identify small molecule antagonists of the estrogen related receptor (ERR) signaling pathway from Tox21 library (AID 1224848); note: nearly all actives have a fitted effect of over 50% in size; note: potency is the fitted concentration of half-maximal effect
# How it was run: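 Compounds dissolved in DMSO are pin-transferred onto ERR reporter cells (2,000 per well) that have settled for 6 h at 37 C. Plates then incubate 18 h at 37 C before ONE-Glo luciferase reagent and a luminescence read 30 min later.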
# [4] = qHTS assay to identify small molecule agonists of the estrogen related receptor (ERR) signaling pathway from Tox21 library (AID 1224849; calls by dose curve; note: nearly all actives have a fitted effect of over 15% in size); conditions: ERR reporter cell line, ONE-Glo luciferase, 18 h; at 92.4 µM (top of the series) unless noted
# How it was run: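 Cells carrying the ERR reporter were plated and allowed to settle for 6 h, exposed to library compounds for 18 h at 37 C, then lysed with ONE-Glo and luminescence measured.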
# [5] = qHTS RealTime-Glo MT Cell Viability Assay in HepG2 cells - 24 hour (AID 1224867); note: nearly all actives have a fitted effect of over 50% in size
# How it was run: (§1)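 qHTS, HepG2, 600 cells/well, RealTime-Glo (NanoLuc + prosubstrate) added with cells; 5 h preincubation; DMSO compound addition; 37 C; luminescence at 0/8/16/24/32/40 h.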
# [6] = qHTS RealTime-Glo MT Cell Viability Assay in HEK293 cells - 32 hour (AID 1224868); note: nearly all actives have a fitted effect of over 50% in size; note: potency is the fitted concentration of half-maximal effect
# How it was run: (§2)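 Assay medium contained NanoLuc luciferase plus cell-permeant prosubstrate, added with HEK293 cells at 600 cells/well. After 5 h at 37 C/5% CO2 compounds were added; plates stayed at 37 C for 40 h with serial luminescence reads.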
# [7] = A CellTox Green Cytotoxicity Assay to monitor cytotoxicity in HEK293 cells - 0 hour (AID 1224869); note: nearly all actives have a fitted effect of over 50% in size
# How it was run: (§3)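 Cells (HEK293, 600/well) and dye reagent are dispensed together. After 5 h at 37 C, 23 nL compound is pinned in. Plates stay at 37 C for 40 h with fluorescence read at 0h, 8h, 16h, 24h, 32h and 40h.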
# [8] = qHTS RealTime-Glo MT Cell Viability Assay in HepG2 cells - 40 hour (AID 1224870); note: nearly all actives have a fitted effect of over 50% in size
# How it was run: (§4)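 HepG2 cells (600/well) mixed with RealTime-Glo MT reagent, settled 5 h at 37 C/5% CO2 before compound addition. Nonlytic NanoLuc luminescence from viable-cell prosubstrate reduction read repeatedly during 40 h treatment at 37 C.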
# [9] = A CellTox Green Cytotoxicity Assay to monitor cytotoxicity in HEK293 cells - 40 hour (AID 1224871); note: nearly all actives have a fitted effect of over 45% in size; note: potency is the fitted concentration of half-maximal effect
# How it was run: as §3
# [10] = qHTS RealTime-Glo MT Cell Viability Assay in HEK293 cells - 16 hour (AID 1224872); note: nearly all actives have a fitted effect of over 50% in size; note: potency is the fitted concentration of half-maximal effect
# How it was run: as §2
# [11] = qHTS RealTime-Glo MT Cell Viability Assay in HepG2 cells - 8 hour (AID 1224873); note: nearly all actives have a fitted effect of over 55% in size
# How it was run: as §4
# [12] = qHTS RealTime-Glo MT Cell Viability Assay in HEK293 cells - 40 hour (AID 1224874); conditions: RealTime-Glo luminescence; max response: active compounds read low; note: nearly all actives have a fitted effect of over 50% in size; note: potency is the fitted concentration of half-maximal effect
# How it was run: (§5)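 Real-time viability in HEK293: signal arises when living cells convert a prosubstrate for NanoLuc in the medium, so luminescence tracks viable cell number. Compound (23 nL, DMSO) added 5 h post-seeding; kinetic reads at 0–40 h, 37 C.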
# [13] = A CellTox Green Cytotoxicity Assay to monitor cytotoxicity in HEK293 cells - 24 hour (AID 1224875); note: nearly all actives have a fitted effect of over 45% in size
# How it was run: as §3
# [14] = A CellTox Green Cytotoxicity Assay to monitor cytotoxicity in HepG2 cells - 16 hour (AID 1224876); note: nearly all actives have a fitted effect of over 45% in size
# How it was run: (§6)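 Cells and non-lytic dye reagent are dispensed together (600 HepG2 cells/well) and incubated 5 h before DMSO compound transfer. Kinetic fluorescence is then recorded in the same wells during 40 h at 37 C.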
# [15] = qHTS RealTime-Glo MT Cell Viability Assay in HepG2 cells - 32 hour (AID 1224877); note: nearly all actives have a fitted effect of over 55% in size
# How it was run: as §1
# [16] = A CellTox Green Cytotoxicity Assay to monitor cytotoxicity in HepG2 cells - 24 hour (AID 1224878); note: nearly all actives have a fitted effect of over 45% in size
# How it was run: as §6
# [17] = A CellTox Green Cytotoxicity Assay to monitor cytotoxicity in HepG2 cells - 40 hour (AID 1224879); note: nearly all actives have a fitted effect of over 40% in size
# How it was run: as §6
# [18] = qHTS RealTime-Glo MT Cell Viability Assay in HEK293 cells - 0 hour (AID 1224880)
# How it was run: as §5
# [19] = A CellTox Green Cytotoxicity Assay to monitor cytotoxicity in HEK293 cells - 32 hour (AID 1224881); note: nearly all actives have a fitted effect of over 40% in size
# How it was run: as §3
# [20] = A CellTox Green Cytotoxicity Assay to monitor cytotoxicity in HepG2 cells - 0 hour (AID 1224882); note: nearly all actives have a fitted effect of over 35% in size
# How it was run: as §6
structure (smiles),measurement,setting,value
COP(=O)(CCC(=O)NCO)OC,outcome,[1],inactive
same,Potency,[2],inactive
same,Potency,[3],inactive
same,"activity change, positive = activation",[4],3.27%
same,Potency,[5],inactive
same,Potency,[6],inactive
same,Potency,[7],inactive
same,Potency,[8],inactive
same,Potency,[9],inactive
same,Potency,[10],inactive
same,Potency,[11],inactive
same,max response,[12],14%
same,Potency,[13],inactive
same,Potency,[14],inactive
same,Potency,[15],inactive
same,Potency,[16],inactive
same,Potency,[17],inactive
same,Potency,[18],inactive
same,Potency,[19],inactive
CCc1ccccc1C,outcome,[1],inactive
same,Potency,[2],inactive
same,Potency,[3],inactive
same,"activity change, positive = activation",[4],0.837%
same,Potency,[5],inactive
same,Potency,[6],inactive
same,Potency,[7],inactive
same,Potency,[8],inactive
same,Potency,[9],inactive
same,Potency,[10],inactive
same,Potency,[11],inactive
same,Potency,[14],inactive
same,Potency,[15],inactive
same,Potency,[16],inactive
same,Potency,[17],inactive
same,Potency,[18],inactive
same,Potency,[19],inactive
same,Potency,[20],inactive
Clc1ccc(-c2ccccc2)cc1,outcome,[1],inactive
same,Potency,[2],inactive
same,Potency,[3],inactive
same,"activity change, positive = activation",[4],3.89%
same,Potency,[5],inactive
same,Potency,[6],inactive
same,Potency,[8],inactive
same,Potency,[10],inactive
same,Potency,[11],inactive
same,max response,[12],-16.9%
same,Potency,[14],inactive
same,Potency,[15],inactive
same,Potency,[16],inactive
same,Potency,[17],inactive
same,Potency,[18],inactive
same,Potency,[20],inactive
CCOc1cc(C(C)(C)C)ccc1C1COC(c2c(F)cccc2F)=N1 (stereo not drawn),outcome,[1],inactive
same,Potency,[2],30.7 µM (active)
same,Potency,[3],37.1 µM (active)
same,"activity change, positive = activation",[4],-39.5% [at 42.5 µM]
same,Potency,[5],inactive
same,Potency,[7],inactive
same,Potency,[8],inactive
same,Potency,[9],inactive
same,Potency,[11],inactive
same,Potency,[13],inactive
same,Potency,[14],inactive
same,Potency,[15],inactive
same,Potency,[16],inactive
same,Potency,[17],inactive
same,Potency,[18],inactive
same,Potency,[19],inactive
same,Potency,[20],inactive
CCOP(=S)(OCC)SCS(=O)(=O)CC,outcome,[1],inactive
same,Potency,[2],inactive
same,Potency,[3],inactive
same,"activity change, positive = activation",[4],-5.31%
same,Potency,[5],inactive
same,Potency,[7],inactive
same,Potency,[8],inactive
same,Potency,[9],inactive
same,Potency,[11],inactive
same,Potency,[13],inactive
same,Potency,[14],inactive
same,Potency,[15],inactive
same,Potency,[16],inactive
same,Potency,[17],inactive
same,Potency,[19],inactive
CC(C)CBr,outcome,[1],inactive
same,Potency,[2],inactive
same,Potency,[3],inactive
same,"activity change, positive = activation",[4],2.25%
same,Potency,[5],inactive
same,Potency,[6],inactive
same,Potency,[7],inactive
same,Potency,[8],inactive
same,Potency,[9],inactive
same,Potency,[10],inactive
same,max response,[12],0.766%
same,Potency,[13],inactive
same,Potency,[14],inactive
same,Potency,[15],inactive
same,Potency,[16],inactive
same,Potency,[17],inactive
same,Potency,[18],inactive
same,Potency,[19],inactive
same,Potency,[20],inactive
Oc1c(Cl)c(Cl)cc(Cl)c1Cl,outcome,[1],inactive
same,Potency,[2],87.3 µM (active)
same,Potency,[3],37.5 µM (active)
same,"activity change, positive = activation",[4],-59.9%
same,Potency,[5],inactive
same,Potency,[6],47.6 µM (active)
same,Potency,[7],inactive
same,Potency,[8],inactive
same,Potency,[9],42.5 µM (active)
same,Potency,[10],47.6 µM (active)
same,Potency,[11],inactive
same,Potency,[12],47.6 µM (active)
same,Potency,[14],inactive
same,Potency,[15],inactive
same,Potency,[16],inactive
same,Potency,[17],inactive
same,Potency,[18],inactive
same,Potency,[20],inactive
Cl/C=C\CCl,outcome,[1],inactive
same,Potency,[2],inactive
same,Potency,[3],inactive
same,"activity change, positive = activation",[4],3.81%
same,Potency,[5],inactive
same,Potency,[6],inactive
same,Potency,[7],inactive
same,Potency,[8],inactive
same,Potency,[9],inactive
same,Potency,[10],inactive
same,Potency,[11],inactive
same,Potency,[14],inactive
same,Potency,[16],inactive
same,Potency,[17],inactive
same,Potency,[18],inactive
same,Potency,[19],inactive
same,Potency,[20],inactive
CCOP(=S)(OCC)SCCS(=O)(=O)CC,outcome,[1],inactive
same,Potency,[2],inactive
same,Potency,[3],inactive
same,"activity change, positive = activation",[4],1.7%
same,Potency,[5],inactive
same,Potency,[6],inactive
same,Potency,[7],inactive
same,Potency,[8],inactive
same,Potency,[9],inactive
same,Potency,[10],inactive
same,Potency,[11],inactive
same,Potency,[14],inactive
same,Potency,[15],inactive
same,Potency,[16],inactive
same,Potency,[17],inactive
same,Potency,[18],inactive
same,Potency,[19],inactive
same,Potency,[20],inactive
C1CCC2CCCCC2C1 (stereo not drawn),outcome,[1],inactive
same,Potency,[2],inactive
same,Potency,[3],inactive
same,"activity change, positive = activation",[4],-0.0659%
same,Potency,[5],inactive
same,Potency,[6],inactive
same,Potency,[8],inactive
same,Potency,[10],inactive
same,Potency,[11],inactive
same,max response,[12],15.5%
same,Potency,[13],inactive
same,Potency,[14],inactive
same,Potency,[15],inactive
same,Potency,[16],inactive
same,Potency,[17],inactive
same,Potency,[18],inactive
same,Potency,[19],inactive
same,Potency,[20],inactive
C[As+](C)(C)CC(=O)[O-],outcome,[1],inactive
same,Potency,[2],inactive
same,Potency,[3],inactive
same,"activity change, positive = activation",[4],5.87%
same,Potency,[5],inactive
same,Potency,[6],inactive
same,Potency,[7],inactive
same,Potency,[8],inactive
same,Potency,[9],inactive
same,Potency,[10],inactive
same,Potency,[11],inactive
same,max response,[12],-9.67%
same,Potency,[13],inactive
same,Potency,[14],inactive
same,Potency,[15],inactive
same,Potency,[16],inactive
same,Potency,[17],inactive
same,Potency,[18],inactive
same,Potency,[19],inactive
same,Potency,[20],inactive
C=COCCCl,outcome,[1],inactive
same,Potency,[2],inactive
same,Potency,[3],inactive
same,"activity change, positive = activation",[4],14.7%
same,Potency,[5],inactive
same,Potency,[6],inactive
same,Potency,[7],inactive
same,Potency,[8],inactive
same,Potency,[9],inactive
same,Potency,[10],inactive
same,Potency,[11],inactive
same,max response,[12],15.2%
same,Potency,[13],inactive
same,Potency,[14],inactive
same,Potency,[15],inactive
same,Potency,[16],inactive
same,Potency,[17],inactive
same,Potency,[18],inactive
same,Potency,[19],inactive
same,Potency,[20],inactive
N#Cc1ccccc1Cl,outcome,[1],inactive
same,Potency,[2],inactive
same,Potency,[3],inactive
same,"activity change, positive = activation",[4],1.91%
same,Potency,[5],inactive
same,Potency,[6],inactive
same,Potency,[8],inactive
same,Potency,[9],inactive
same,Potency,[10],inactive
same,Potency,[11],inactive
same,Potency,[13],inactive
same,Potency,[14],inactive
same,Potency,[15],inactive
same,Potency,[16],inactive
same,Potency,[17],inactive
same,Potency,[18],inactive
same,Potency,[19],inactive
same,Potency,[20],inactive
COC[C@H](C)N(C(=O)CCl)c1c(C)csc1C,outcome,[1],inactive
same,Potency,[2],inactive
same,Potency,[3],inactive
same,"activity change, positive = activation",[4],9.24%
same,Potency,[5],inactive
same,Potency,[6],inactive
same,Potency,[7],inactive
same,Potency,[8],inactive
same,Potency,[9],inactive
same,Potency,[10],inactive
same,Potency,[11],inactive
same,max response,[12],19.6%
same,Potency,[13],inactive
same,Potency,[14],inactive
same,Potency,[15],inactive
same,Potency,[16],inactive
same,Potency,[17],inactive
same,Potency,[18],inactive
same,Potency,[19],inactive
same,Potency,[20],inactive
